Source: PubChem BioAssay (Tox21)
Inconclusive results are not listed. Activity calls are given as the source filed them. Unless noted, calls follow the shape of the dose curve; as a rule, active = well fitted curve in the direction sought with a large enough effect in the repeat runs; inconclusive = weak or mixed curves; inactive = no such curve, though single readings can be large; an effect the other way counts as inactive or inconclusive.

Tests used:
[1] = qHTS assay to identify small molecule agonists of the androgen receptor (AR) signaling pathway in the presence of an antagonist - cell viability counter screen (AID 1259379); details: MDA-kb2 viability, CellTiter-Fluor, 16 h; series mostly up to 92.4 µM; also: nearly all actives have a fitted effect of over 25% in size; also: potency is read from the fitted curve at half-maximal effect
How it was run: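 MDA-kb2 viability measured by CellTiter-Fluor fluorescence in the same wells as the luciferase signal; nilutamide 3.0uM final; 15-point compound titration; 16 hr at 37C.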

[2] = qHTS assay to identify small molecule agonists of the estrogen receptor beta (ER-beta) signaling pathway - cell viability counter screen (AID 1259380); details: ER-beta-bla HEK293T viability, CellTiter-Glo luminescence, 16 h; series mostly up to 92.4 µM; also: nearly all actives have a fitted effect of over 30% in size; also: potency is read from the fitted curve at half-maximal effect
How it was run: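 Measured: luminescence from CellTiter-Glo after 30 min at room temperature, added to wells already read for the LiveBLAzer FRET reporter (2 hr substrate); ER-beta-UAS-bla HEK293T cells had 16 hr compound treatment at 37C, 5% CO2.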

[3] = qHTS assay to identify small molecule antagonists of the estrogen receptor beta (ER-beta) signaling pathway - cell viability counter screen (AID 1259382); details: ER-beta-UAS-bla HEK293T viability, CellTiter-Glo luminescence, 16 h; series mostly up to 92.4 µM; also: nearly all actives have a fitted effect of over 55% in size
How it was run: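 Readout: luminescence, CellTiter-Glo, same wells as bla assay. System: ER-beta-UAS-bla GripTite HEK293T, 2% charcoal-stripped FBS. Exposure: compounds plus 1nM 17-beta-estradiol, 16 hr, 37C.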

[4] = biological target: Estrogen receptor (Homo sapiens) (UniProt P03372); experiment: qHTS assay to identify small molecule agonists of the estrogen receptor alpha (ER-alpha) signaling pathway in the presence of an antagonist (AID 1259383; calls by dose curve; also: top concentration of the series differs between compounds; nearly all actives have a fitted effect of over 15% in size); details: VM7Luc4E2 cells, ERE-luciferase, +ICI-182,780, 22 h; series mostly up to 92.4 µM
Chain of Estrogen receptor (Homo sapiens) (P03372 whole entry, looked up): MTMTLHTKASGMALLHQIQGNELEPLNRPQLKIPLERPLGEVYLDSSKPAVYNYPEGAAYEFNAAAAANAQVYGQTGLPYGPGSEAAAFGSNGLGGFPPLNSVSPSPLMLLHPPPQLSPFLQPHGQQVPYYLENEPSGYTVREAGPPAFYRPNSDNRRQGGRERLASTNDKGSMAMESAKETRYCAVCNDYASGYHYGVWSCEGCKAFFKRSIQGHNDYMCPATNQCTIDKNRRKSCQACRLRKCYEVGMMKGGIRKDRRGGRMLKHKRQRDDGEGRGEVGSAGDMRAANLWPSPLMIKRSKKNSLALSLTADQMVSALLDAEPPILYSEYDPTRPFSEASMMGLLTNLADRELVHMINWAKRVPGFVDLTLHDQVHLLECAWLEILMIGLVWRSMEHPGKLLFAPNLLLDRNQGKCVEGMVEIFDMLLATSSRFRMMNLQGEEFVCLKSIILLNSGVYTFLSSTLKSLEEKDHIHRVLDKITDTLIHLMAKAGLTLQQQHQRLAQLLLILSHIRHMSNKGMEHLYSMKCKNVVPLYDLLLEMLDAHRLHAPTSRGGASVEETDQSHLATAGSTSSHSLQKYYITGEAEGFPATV
How it was run: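 Quantitative HTS confirmation: compounds titrated at 15 concentrations onto estrogen-deprived VM7Luc4E2 cells carrying a four-ERE luciferase construct, with ICI-182,780 present at 10.0nM final. Signal is luminescence after 22hr exposure.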

[5] = qHTS assay to identify small molecule agonists or antagonists of the thyroid stimulating hormone receptor (TSHR) signaling pathway - wild type cell line counter screen (AID 1259384; calls by dose curve); details: HEK293 wild type, cAMP HTRF counter-screen, hits give high values; series mostly up to 92.4 µM
How it was run: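 Wild-type HEK293 cells were plated 18 h at 37 C/5% CO2, pin-dosed with compound plus Ro20-1724 medium, held 30 min at room temperature, then given cAMP-d2 and anti-cAMP-cryptate; fluorescence was read after 1 h. Fifteen concentrations, triplicate.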

[6] = biological target: Thyrotropin receptor (Homo sapiens) (UniProt P16473); experiment: qHTS assay to identify small molecule antagonists of the thyroid stimulating hormone receptor (TSHR) signaling pathway (AID 1259385; calls by dose curve; also: nearly all actives have a fitted effect of over 20% in size); details: TSHR-HEK293 cAMP HTRF, TSH-stimulated antagonist mode; series mostly up to 92.4 µM
Chain of Thyrotropin receptor (Homo sapiens) (P16473 whole entry, looked up): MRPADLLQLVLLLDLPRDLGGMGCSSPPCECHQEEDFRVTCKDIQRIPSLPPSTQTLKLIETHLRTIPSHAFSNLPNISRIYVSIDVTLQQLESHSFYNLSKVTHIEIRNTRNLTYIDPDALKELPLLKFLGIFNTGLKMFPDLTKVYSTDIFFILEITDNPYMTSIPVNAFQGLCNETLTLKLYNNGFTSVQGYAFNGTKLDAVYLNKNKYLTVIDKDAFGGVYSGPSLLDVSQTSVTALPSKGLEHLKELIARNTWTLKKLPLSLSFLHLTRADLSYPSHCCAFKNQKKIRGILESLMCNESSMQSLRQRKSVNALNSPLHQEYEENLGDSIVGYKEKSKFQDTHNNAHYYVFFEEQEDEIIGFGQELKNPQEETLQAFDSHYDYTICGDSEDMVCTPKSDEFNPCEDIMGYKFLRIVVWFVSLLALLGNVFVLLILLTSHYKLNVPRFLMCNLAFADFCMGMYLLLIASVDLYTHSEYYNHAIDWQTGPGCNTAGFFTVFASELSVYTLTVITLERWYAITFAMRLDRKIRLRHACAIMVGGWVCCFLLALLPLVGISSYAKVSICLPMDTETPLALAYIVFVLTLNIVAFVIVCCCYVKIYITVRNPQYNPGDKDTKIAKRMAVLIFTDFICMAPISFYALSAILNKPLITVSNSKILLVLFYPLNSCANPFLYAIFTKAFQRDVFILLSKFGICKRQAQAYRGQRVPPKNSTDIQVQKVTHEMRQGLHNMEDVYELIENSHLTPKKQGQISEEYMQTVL
How it was run: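 TSHR-HEK293 cells were plated and held 18 h at 37C/5% CO2, then given compound plus Ro20-1724 and stimulated with TSH at 1.5 ng/mL final. After 30 min at room temperature, cAMP was detected with cAMP-d2/anti-cAMP-cryptate (1 h) by fluorescence.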

[7] = qHTS assay to identify small molecule agonists of the estrogen receptor alpha (ER-alpha) signaling pathway in the presence of an antagonist - cell viability counter screen (AID 1259386); details: VM7Luc4E2 viability, CellTiter-Fluor fluorescence, 22 h; series mostly up to 92.4 µM;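 also: cells exposed to compounds for 22 h at 37 °C before the viability read; nearly all actives have a fitted effect of over 30% in size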
How it was run: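 The test measures whether compounds kill ER-alpha reporter cells (VM7Luc4E2) under antagonist co-treatment (ICI-182,780, 10.0nM). Fluorescence from CellTiter-Fluor is read after a 22hr exposure.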

[8] = biological target: Progesterone receptor (Homo sapiens) (UniProt P06401); experiment: qHTS assay to identify small molecule agonists of the progesterone receptor (PR) signaling pathway (AID 1346784; calls by dose curve; also: nearly all actives have a fitted effect of over 30% in size); details: PR-UAS-bla HEK293T, beta-lactamase FRET ratio, 16 h; series mostly up to 92.4 µM
Chain of Progesterone receptor (Homo sapiens) (P06401 whole entry, looked up): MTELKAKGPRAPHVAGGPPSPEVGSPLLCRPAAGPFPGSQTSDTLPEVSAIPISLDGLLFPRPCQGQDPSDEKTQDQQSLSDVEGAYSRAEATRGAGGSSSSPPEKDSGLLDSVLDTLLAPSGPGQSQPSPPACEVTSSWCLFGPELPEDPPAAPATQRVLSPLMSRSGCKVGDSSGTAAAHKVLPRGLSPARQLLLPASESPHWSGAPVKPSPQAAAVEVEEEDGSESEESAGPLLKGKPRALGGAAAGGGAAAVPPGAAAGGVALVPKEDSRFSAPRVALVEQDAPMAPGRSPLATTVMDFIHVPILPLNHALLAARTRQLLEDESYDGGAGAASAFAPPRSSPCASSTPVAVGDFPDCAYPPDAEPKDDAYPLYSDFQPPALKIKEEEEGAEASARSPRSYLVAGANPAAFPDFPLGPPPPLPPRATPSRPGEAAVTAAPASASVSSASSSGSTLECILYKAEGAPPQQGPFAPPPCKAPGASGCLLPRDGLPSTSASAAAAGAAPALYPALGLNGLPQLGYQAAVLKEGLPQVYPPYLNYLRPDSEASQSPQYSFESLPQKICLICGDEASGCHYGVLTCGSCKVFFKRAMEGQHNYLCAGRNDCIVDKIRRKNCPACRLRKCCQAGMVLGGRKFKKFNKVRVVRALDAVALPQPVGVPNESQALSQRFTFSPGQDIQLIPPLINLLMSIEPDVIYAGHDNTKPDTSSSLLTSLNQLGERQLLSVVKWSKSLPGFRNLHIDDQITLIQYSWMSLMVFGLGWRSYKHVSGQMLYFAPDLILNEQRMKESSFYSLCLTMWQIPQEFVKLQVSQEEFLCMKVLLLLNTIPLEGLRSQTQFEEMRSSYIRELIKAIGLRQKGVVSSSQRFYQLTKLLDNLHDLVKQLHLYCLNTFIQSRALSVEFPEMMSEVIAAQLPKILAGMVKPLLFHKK
How it was run: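 Agonist mode, quantitative HTS format in a HEK 293T line expressing a UAS-controlled beta-lactamase reporter; 16 hr compound exposure at 37C in 2% charcoal-stripped FBS, then LiveBLAzer B/G FRET fluorescence.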

[9] = biological target: Progesterone receptor (Homo sapiens) (UniProt P06401); experiment: qHTS assay to identify small molecule antagonists of the progesterone receptor (PR) signaling pathway (AID 1346795; active = well fitted inhibition curve with a large enough effect in the signal ratio in the repeat runs, not every such curve was filed as active; the % refers to the signal ratio; also: potency is read from the fitted curve at half-maximal effect); details: PR-UAS-bla HEK293T, beta-lactamase FRET ratio, 16 h; series mostly up to 92.4 µM
How it was run: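 HEK293T PR-UAS-bla reporter cells in charcoal-stripped serum (2%) received compound after a 6 hr settling period, followed by R5020 agonist at 1 nM final; 16 hr incubation preceded the FRET substrate step and fluorescence measurement.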

[10] = qHTS assay to identify small molecule antagonists of the progesterone receptor (PR) signaling pathway - cell viability counter screen (AID 1346798); details: PR-UAS-bla HEK293T viability, CellTiter-Glo luminescence, 16 h; series mostly up to 92.4 µM; also: nearly all actives have a fitted effect of over 50% in size
How it was run: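 Same-well multiplex: after 16 hr at 37C with compound and R5020 stimulation, HEK293T cells carrying a UAS-bla reporter received LiveBLAzer substrate (2 hr RT), then CellTiter-Glo (30 min RT) for luminescent viability.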

[11] = qHTS assay to identify small molecule agonists of the progesterone receptor (PR) signaling pathway - cell viability counter screen (AID 1346799; calls by dose curve; also: nearly all actives have a fitted effect of over 45% in size); details: PR-UAS-bla HEK293T viability, CellTiter-Glo luminescence, 16 h; series mostly up to 92.4 µM
How it was run: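 Counter screen for cytotoxicity: compound-treated PR-UAS-bla HEK293T cells (16 hr, 37C, 5% CO2) were assayed with CellTiter-Glo, luminescence measured after 30 min at room temperature.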

[12] = qHTS assay to identify small molecule antagonists of the TGF-beta/Smad signaling pathway - cell viability counter screen (AID 1346824); details: SBE-bla HEK293T viability, CellTiter-Glo luminescence; series mostly up to 76.8 µM; also: nearly all actives have a fitted effect of over 50% in size
How it was run: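 SBE-bla HEK 293T cells were plated overnight at 37 C, then given compounds in DMSO plus TGF-beta1 (added as 0.25 ng/mL solution) for 5 hr. After the bla read, CellTiter-Glo was added to the same wells and luminescence read after 30 min at room temperature.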

[13] = qHTS assay to identify small molecule agonists of the TGF-beta/Smad signaling pathway - cell viability counter screen (AID 1346829); details: SBE-bla HEK293T viability, CellTiter-Glo luminescence, 5 h; series mostly up to 76.8 µM; also: top concentration of the series differs between compounds; nearly all actives have a fitted effect of over 45% in size
How it was run: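 Cytotoxicity counter screen: CellTiter-Glo luminescence (30 min, room temperature) measured in the SBE-bla HEK 293T reporter wells after 5 hr compound treatment at 37 C and the 2 hr substrate step.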

[14] = qHTS assay to identify small molecule agonists of the TGF-beta/Smad signaling pathway (AID 1346859; active = well fitted activation curve with a large enough effect in the signal ratio in the repeat runs, not every such curve was filed as active; the % refers to the signal ratio); details: SBE-bla HEK293T, TGF-beta/Smad beta-lactamase reporter, 5 h; series mostly up to 76.8 µM
How it was run: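 Smad-responsive beta-lactamase reporter cells (HEK 293T) received compounds from DMSO stocks after overnight attachment, were incubated 5 hr, then treated 2 hr with FRET substrate before dual-emission fluorescence measurement (405 nm excitation).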

[15] = biological target: Thyrotropin-releasing hormone receptor (Homo sapiens) (UniProt P34981); experiment: qHTS assay to identify small molecule antagonists of the thyrotropin-releasing hormone receptor (TRHR) signaling pathway (AID 1346877; active = well fitted inhibition curve with a large enough effect in the repeat runs, not every such curve was filed as active); details: TRHR-HEK293, TRH-induced calcium fluorescence, antagonist mode; series mostly up to 51.3 µM
Chain of Thyrotropin-releasing hormone receptor (Homo sapiens) (P34981 whole entry, looked up): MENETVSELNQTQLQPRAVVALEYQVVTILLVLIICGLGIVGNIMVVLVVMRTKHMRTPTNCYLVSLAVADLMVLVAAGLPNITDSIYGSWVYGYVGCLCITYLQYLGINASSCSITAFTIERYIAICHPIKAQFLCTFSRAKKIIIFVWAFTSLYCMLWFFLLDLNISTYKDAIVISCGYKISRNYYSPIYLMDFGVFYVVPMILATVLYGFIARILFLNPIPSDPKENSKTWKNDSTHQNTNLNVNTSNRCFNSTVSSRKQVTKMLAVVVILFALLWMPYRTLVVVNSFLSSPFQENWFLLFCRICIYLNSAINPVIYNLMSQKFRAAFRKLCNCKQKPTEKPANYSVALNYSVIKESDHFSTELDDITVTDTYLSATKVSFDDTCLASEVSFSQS
How it was run: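 Overnight-plated (18 h, 37 °C) HEK293 cells expressing TRHR were dye-loaded 2 h, treated with compound, then stimulated with TRH at 1 nM final. Fluorescence intensity was captured every second for 3 min.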

[16] = biological target: Thyrotropin-releasing hormone receptor (Homo sapiens) (UniProt P34981); experiment: qHTS assay to identify small molecule agonists of the thyrotropin-releasing hormone receptor (TRHR) signaling pathway (AID 1346891; calls by dose curve;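 also: HEK293 cells expressing TRHR with calcium dye readout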); details: TRHR-HEK293 calcium fluorescence, agonist mode; series mostly up to 57.6 µM
How it was run: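 Agonist-mode calcium mobilisation screen: TRHR-transfected HEK293 cells cultured overnight (18 h), dye-loaded for 2 h at 37 °C, exposed to compounds, and monitored by fluorescence for 3 min.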

[17] = biological target: Estrogen receptor beta (Homo sapiens) (UniProt Q92731); experiment: qHTS assay to identify small molecule antagonists of the estrogen receptor beta (ER-beta) signaling pathway (AID 1259378; active = well fitted inhibition curve with a large enough effect in the signal ratio in the repeat runs, not every such curve was filed as active; the % refers to the signal ratio); details: ER-beta-UAS-bla HEK293T, beta-lactamase FRET ratio, 16 h; series mostly up to 92.4 µM
Chain of Estrogen receptor beta (Homo sapiens) (Q92731 whole entry, looked up): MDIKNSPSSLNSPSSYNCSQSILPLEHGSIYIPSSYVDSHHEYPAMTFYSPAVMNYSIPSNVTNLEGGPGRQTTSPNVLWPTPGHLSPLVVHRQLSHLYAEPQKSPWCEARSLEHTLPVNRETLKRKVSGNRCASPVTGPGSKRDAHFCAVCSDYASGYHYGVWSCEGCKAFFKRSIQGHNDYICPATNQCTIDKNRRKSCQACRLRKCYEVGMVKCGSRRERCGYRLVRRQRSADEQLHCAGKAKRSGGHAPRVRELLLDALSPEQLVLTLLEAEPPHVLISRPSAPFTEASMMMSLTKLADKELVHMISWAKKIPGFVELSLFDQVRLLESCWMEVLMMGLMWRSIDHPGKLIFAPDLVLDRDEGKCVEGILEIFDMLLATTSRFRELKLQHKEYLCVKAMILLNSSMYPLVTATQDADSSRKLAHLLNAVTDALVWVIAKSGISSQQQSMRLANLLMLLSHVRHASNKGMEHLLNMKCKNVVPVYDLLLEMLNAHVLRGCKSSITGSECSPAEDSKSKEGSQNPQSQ
How it was run: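 ER-beta-UAS-bla HEK293T (GripTite) cells in 2% charcoal-stripped FBS medium were preincubated 6 hr at 37C, dosed with compound, then stimulated with 1 nM E2 (final) for 16 hr; beta-lactamase reporter read by B/G FRET fluorescence after 2 hr substrate loading.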

Measured: Potency

Cc1cc(C)cc(OCC2CNC(=O)O2)c1 (stereo not given)
not listed: [15] | [16] | [17]
inactive: all other assays above

CN(C)C(=O)C(CCN1CCC(O)(c2ccc(Cl)cc2)CC1)(c1ccccc1)c1ccccc1
active: [1] 29.8 µM | [2] 26.6 µM
not listed: [3] | [5] | [6] | [9] | [14] | [17]
inactive: all other assays above

O=C(O)c1cccc(C(=O)O)n1
not listed: [4] | [11]
inactive: all other assays above

Cc1cc(C)c(NC(=O)CN(CC(=O)O)CC(=O)O)c(C)c1Br
not listed: [4] | [5] | [6] | [15] | [16]
inactive: all other assays above

CC(=O)O[C@H](CC(=O)[O-])C[N+](C)(C)C
not listed: [8] | [12] | [17]
inactive: all other assays above

CCCCc1ccc(N)cc1
not listed: [12] | [15] | [16]
inactive: all other assays above

COc1cc(O)cc(O)c1
not listed: [4] | [17]
inactive: all other assays above

O=C(O)Cc1cc(I)c(Oc2cc(I)c(O)c(I)c2)c(I)c1
inactive: [1] | [7] | [10] | [12] | [13] | [14] | [16]
active: [9] 18.9 µM

C=C(C)[C@H]1CC=C(C)CC1
not listed: [5] | [6] | [15] | [16] | [17]
inactive: all other assays above

CCCCCCCCCCCCI
not listed: [2] | [4] | [5] | [17]
inactive: all other assays above

CCCCCC[C@@H](CCC)C(=O)O
not listed: [2] | [11]
inactive: all other assays above

Nc1ncnc2c1ncn2Cc1c(F)cccc1Cl
not listed: [5] | [17]
inactive: all other assays above

N[C@@H](CS)C(=O)O
not listed: [4] | [6] | [15] | [16] | [17]
inactive: all other assays above

CC(=O)OC(C)(C)C
not listed: [5] | [6]
inactive: all other assays above

Nc1ccc2cc(S(=O)(=O)O)ccc2c1
not listed: [4] | [6] | [17]
inactive: all other assays above

C=CCOc1nc(OCC=C)nc(OCC=C)n1
not listed: [4] | [6]
inactive: all other assays above

O=C(O)c1ccccc1S
not listed: [6] | [15] | [16]
inactive: all other assays above

C=CCSCC1Nc2cc(Cl)c(S(N)(=O)=O)cc2S(=O)(=O)N1 (stereo not given)
not listed: [4] | [17]
inactive: all other assays above

COc1cc(C)cc(O)c1
not listed: [4] | [5] | [6] | [15] | [16]
inactive: all other assays above
